The campaign covered roughly 220,000 compounds. About 910 (0.41%) were called active. The list comes from a sample in which actives are over-represented; it also holds similar structures and randomly drawn compounds. Entries with a potency or affinity are not part of this list. Values without a mark were called inactive.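 The calls were made as follows: active = primary inhibition above the hit cutoff, then over 50% inhibition at one or more dose response concentrations (cut at about 23% in these data, passing the limit was not always enough); inconclusive = conflicting primary data, or primary hits not chosen for dose response; inactive = low primary inhibition, or under 50% at every dose.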
What follows are compounds tested against Aminopeptidase N (Plasmodium falciparum (isolate 3D7)) (UniProt O96935) (assay: P. falciparum M1AAP inhibitors, biochemical, fluorogenic H-Leu-NHMec substrate, 1536-well (AID 1445;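 also: plate controls were DMSO full reaction for no effect and no enzyme background for full effect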)). Settings: recombinant M1AAP, H-Leu-NHMec fluorogenic kinetic assay; at 30 µM, hits give high values unless noted.
Chain of Aminopeptidase N (Plasmodium falciparum (isolate 3D7)) (O96935 whole entry, looked up): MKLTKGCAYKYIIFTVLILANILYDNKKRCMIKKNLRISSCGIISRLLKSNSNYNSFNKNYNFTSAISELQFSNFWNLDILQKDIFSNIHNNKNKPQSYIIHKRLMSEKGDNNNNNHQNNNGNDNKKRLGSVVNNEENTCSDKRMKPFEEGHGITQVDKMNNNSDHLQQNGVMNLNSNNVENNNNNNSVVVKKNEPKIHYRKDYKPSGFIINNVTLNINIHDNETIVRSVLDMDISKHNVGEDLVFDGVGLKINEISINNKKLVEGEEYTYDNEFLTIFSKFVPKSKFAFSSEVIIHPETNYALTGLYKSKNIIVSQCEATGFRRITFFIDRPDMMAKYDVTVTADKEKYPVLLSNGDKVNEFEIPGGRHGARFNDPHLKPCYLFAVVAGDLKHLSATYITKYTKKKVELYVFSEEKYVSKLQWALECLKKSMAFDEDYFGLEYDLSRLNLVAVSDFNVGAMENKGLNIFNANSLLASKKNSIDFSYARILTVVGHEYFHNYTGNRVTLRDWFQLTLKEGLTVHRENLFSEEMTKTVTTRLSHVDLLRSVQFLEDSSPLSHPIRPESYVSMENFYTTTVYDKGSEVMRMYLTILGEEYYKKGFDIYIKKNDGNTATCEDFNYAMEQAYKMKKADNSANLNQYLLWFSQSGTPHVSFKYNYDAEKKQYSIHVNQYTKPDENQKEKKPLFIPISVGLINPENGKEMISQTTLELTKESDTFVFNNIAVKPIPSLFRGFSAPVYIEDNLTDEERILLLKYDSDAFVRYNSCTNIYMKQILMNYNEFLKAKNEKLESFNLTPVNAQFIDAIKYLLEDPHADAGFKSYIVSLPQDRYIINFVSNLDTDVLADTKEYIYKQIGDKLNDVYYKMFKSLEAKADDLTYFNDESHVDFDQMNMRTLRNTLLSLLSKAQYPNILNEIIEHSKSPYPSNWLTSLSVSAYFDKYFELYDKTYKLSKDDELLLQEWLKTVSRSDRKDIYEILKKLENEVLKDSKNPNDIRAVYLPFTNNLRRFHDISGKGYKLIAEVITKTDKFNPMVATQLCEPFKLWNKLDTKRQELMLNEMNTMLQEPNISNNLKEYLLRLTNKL

| Compound | inhibition |
| --- | --- |
| COC(C[C@@H](O)CC(=O)[C@@H](C)OCc1ccccc1)OC | -6.94% |
| N#Cc1c(NC(=O)C2CCCO2)sc2c1CCCCCC2 (stereo unspecified) | 3.88% |
| CCOC(=O)C1(CCOc2ccccc2)CCN(Cc2cccc3nonc23)CC1 | 11.9% |
| CC1Nc2ccccc2C(=O)N1NS(=O)(=O)c1ccccc1 (stereo unspecified) | 1.49% |
| O=C(Nc1ccc(O)cc1C(=O)O)c1ccc2c(c1)C(=O)N(Cc1ccco1)C2=O | 15.1% |
| N#Cc1cc2c(nc1SCc1ccccc1)CCCC2 | 5.77% |
| COc1cccc(C2c3[nH]c4ccccc4c3CCN2Cc2cccn2-c2ncccn2)c1 (stereo unspecified) | 1.34% |
| Cc1ccc(S(=O)(=O)N(C)C)cc1NC(=O)COC(=O)c1sc2cc(Cl)ccc2c1Cl | -0.59% |
| CCN1C(=O)/C(=c2\sc3nc(=O)c(Cc4ccccc4)nn3c2=O)c2ccccc21 | 7.93% |
| COc1ccc(-n2c(SCC(=O)NCCC(C)C)nc3ccsc3c2=O)cc1 | -0.48% |
| O=C(c1cccc(Oc2c(Cl)cccc2[N+](=O)[O-])c1)N1CCCCC1 | 4.82% |
| C/C(=N\NC(=O)COc1ccc(C(C)(C)C)cc1)c1ccc(OC(F)F)cc1 | 6.66% |
| CC(/C=C1\SC(=S)N(NC(=O)c2ccncc2)C1=O)=C\c1ccccc1 | 13.9% |
| COC(=O)C1=C(N)Oc2cc(C)n(CC3CCCO3)c(=O)c2C1c1ccc(Cl)cc1 (stereo unspecified) | 10.9% |
| CC1(CC(=O)N/N=C/c2cc3c(cc2Br)OCO3)OCCO1 | 9.79% |
| COC(=O)c1c(C)oc2ccc(NS(=O)(=O)c3cccs3)cc12 | 6.82% |
| COc1ccc(-c2csc(NC(=O)c3cccs3)c2C(=O)O)cc1OC | 19.5% |
| O=C(Nc1ccccc1)N1CCn2c1nc1ccccc12 | 3.81% |
| CC(C)Cn1c2c(c(O)c(C(=O)Nc3ncccc3O)c1=O)CCCC2 | 16.5% |
| COc1ccc(CCNC(=O)C2CCN(S(=O)(=O)c3cc(OC)ccc3OC)CC2)cc1 | 14.3% |
| Cc1nc(NC2=NCN(CCCN3CCOCC3)CN2)nc2c(C)cccc12 | 29.4% (active) |
| O=C1Nc2ccccc2C1=Nc1ccc(S(=O)(=O)Nc2nccs2)cc1 | 9.76% |
| COc1cc(CCC(=O)OCC(=O)Nc2ccccc2C(C)C)cc(OC)c1OC | -3.32% |

| Compound | inhibition |
| --- | --- |
| CCc1cc2c(-n3nc(C)cc3C)ncnc2s1 | 4.83% |
| O=C(COc1ccc(Cl)cc1)NNC(=O)c1cccnc1 | 3.11% |
| CC1CN(Cc2c(O)ccc3c2oc(=O)c2ccccc23)CC(C)O1 (stereo unspecified) | 4.75% |
| COc1ccc(-c2[nH]c(-c3ccccc3)nc2SCC(=O)NCc2ccco2)cc1OC | 4.65% |
| Nc1nnc(CC(=O)N/N=C/c2ccc([N+](=O)[O-])cc2)s1 | 9.02% |
| CCN1C(=O)[C@H]2[C@H]3[C@H](O)[C@H](O)C/C(=N\O[C@H](C)c4cn([C@H](CO)Cc5ccccc5)nn4)[C@@H]3CC[C@H]2C1=O | -7.3% |
| O=[n+]1c2c(n([O-])c3ccccc31)CCC2 | 26.1% (active) |
| O=C(C(=O)N1CCCc2ccccc21)c1cn(CC(=O)N2CCOCC2)c2ccccc12 | 1.02% |
| CC(=O)c1ccc(-c2ccc(/C=C(/Sc3n[nH]c(C)n3)C(=O)O)o2)cc1 | 5.19% |
| COc1ccc2cc(CN(C(=O)Nc3ccccc3)C3CCCC3)c(=O)[nH]c2c1 | 10.9% |
| CCc1nnc(NS(=O)(=O)c2ccc(NC(=O)/C=C/c3ccc(F)cc3)cc2)s1 | 3.37% |
| O=C1CN2C(=Nc3ccc(Cl)cc3C2c2ccccc2)CN1 (stereo unspecified) | 27.9% (active) |
| COCc1c(C(=O)OC)nnn1-c1ccccc1 | -5.18% |
| CCOC(=O)c1c(-c2ccc(-c3ccccc3)cc2)csc1NC(=O)C1C2CCC(O2)C1C(=O)O (stereo unspecified) | 3.79% |
| CCCn1c(SCC(=O)Nc2cccc(S(=O)(=O)N(C)C)c2)nc2ccccc2c1=O | 6.03% |
| S=c1[nH]nc(-c2cccnc2)n1/N=C/C=C/c1ccccc1 | 10.4% |
| COc1ccc(-n2c(Cc3cccn3C)nnc2SCC(=O)Nc2ccc(F)cc2)cc1 | 12% |
| CCCCOc1ccc(CC(=O)NCC(=O)O)cc1 | 3.76% |
| CC(O)CNCCCOc1ccc(Cl)cc1C(C)(C)C (stereo unspecified) | 2.63% |
| O=C(NN1C(=O)c2ccccc2NC1c1ccco1)c1ccc([N+](=O)[O-])cc1 (stereo unspecified) | 8.9% |
| O=C(O)CSc1nc(-c2ccccc2)nc2c1oc1ccccc12 | 8.15% |
| COc1ccccc1NC(=O)CSc1nnc(-c2ccoc2C)n1CCc1ccccc1 | 24.7% (active) |
| C=CCn1c(SCC(=O)C23CC4CC(CC(C4)C2)C3)nc(O)cc1=O | 5.12% |

Reference: PubChem BioAssay AID1445 (SRMLSC, 2008)
